About 83,000 compounds went through this panel and 20% of them were active in at least one assay; those are over-represented in the sample as a whole.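 Growth was measured after 48 h exposure to one concentration of compound in 96-well plates. Values under 10 count as active.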 Values without a mark were called inactive. Calls of active or inactive are those of the source.
Legend:
Assay in all cases: NCI-60 one-dose screen, 48 h (100 = growth as untreated, 0 = no growth, -100 = all killed)
Conditions in all cases: 10 µM unless noted
T-47D breast = tested on: T-47D breast
BT-549 breast = tested on: BT-549 breast
MDA-MB-435 melanoma = tested on: MDA-MB-435 melanoma
SW-620 colon = tested on: SW-620 colon
MCF7 breast = tested on: MCF7 breast
HCT-116 colon = tested on: HCT-116 colon
HCC-2998 colon = tested on: HCC-2998 colon
KM12 colon = tested on: KM12 colon

Compound	growth (T-47D breast)	growth (BT-549 breast)	growth (MDA-MB-435 melanoma)	growth (SW-620 colon)	growth (MCF7 breast)	growth (HCT-116 colon)	growth (HCC-2998 colon)	growth (KM12 colon)
CCOC(=O)Nc1nccs1	94.8%	101%	111%	110%	101%	104%	118%	107%
C1CCc2onc(-c3noc4c3CCCCC4)c2CC1	101%	108%	110%	124%	95.5%	105%	109%	107%
NNC(=O)CCCCl	100%	119%	108%	105%	98.4%	108%	102%	102%
CC(=O)Nc1ccc(/C=C2\SC(=S)N(/C=C(\C(C)=O)C(N)=O)C2=O)cc1	87.5%	92.3%	89.6%	96.9%	96.4%	92.2%	94.4%	101%
CC(=O)N=c1ccc2nc3c(cc(N)c4ccccc43)oc-2c1	-57.8% (active)	10.4%	-82.3% (active)	-88.7% (active)	-74.9% (active)	-45.2% (active)	-4.32% (active)	-59.9% (active)
Oc1cccc(CNC2CCCCC2)c1	113%	112%	105%	116%	91.3%	103%	102%	107%
Clc1ncnc2nc[nH]c12	90.7%	101%	106%	103%	94.9%	102%	89.6%	105%
Cc1cc(Cl)cc(Cc2cc(Cl)cc(C)c2O)c1O	14%	1.21% (active)	-10.5% (active)	14%	22.4%	8.46% (active)	13.1%	-5.92% (active)
O=S(=O)(O)c1cccnc1	106%	111%	102%	98.9%	99.9%	126%	153%	101%
CN1CCCN(C(c2ccccc2)c2ccc(Br)cc2)CC1 (stereo not drawn)	103%	63.3%	-29.3% (active)	49.6%	37.5%	21.4%	95.9%	63.9%
CC(=O)Nc1ncc(S(=O)(=O)c2ccc([N+](=O)[O-])cc2)s1	91.4%	108%	111%	101%	105%	98.9%	128%	116%
NNC(=O)c1ccccc1N	103%	121%	114%	103%	101%	99.3%	112%	105%
N#Cc1ccc(OC(=O)Nc2c(Cl)cc(Cl)cc2Cl)cc1	91.6%	113%	96.4%	118%	100%	101%	110%	107%
COC(=O)C1=C(C)C(=O)CC1	127%	114%	121%	106%	97.4%	103%	116%	121%
CC(C)NC(=O)OCc1c(COC(=O)NC(C)C)c(-c2ccc(Cl)cc2)n2c1CCC2	36.3%	27%	66.7%	46.6%	41.2%	49.9%	87%	100%
Cc1ccc(/C=N/NC(N)=S)s1	100%	113%	106%	107%	100%	99.5%	113%	107%
CCOC(=O)C(COS(C)(=O)=O)(COS(C)(=O)=O)C(=O)OCC	103%	106%	104%	110%	98.7%	104%	106%	107%
Nc1nc(Cl)cc(Cl)n1	82%	102%	111%	109%	90.3%	90.1%	114%	106%

Compound	growth (T-47D breast)	growth (BT-549 breast)	growth (MDA-MB-435 melanoma)	growth (SW-620 colon)	growth (MCF7 breast)	growth (HCT-116 colon)	growth (HCC-2998 colon)	growth (KM12 colon)
CC1CCC(C(C)(C)[N+](C)(C)C)CC1 (stereo not drawn)	98.8%	92.6%	108%	105%	94.4%	98.4%	93.7%	99.7%
N=C(N)c1nn(C2OC(CO)C(O)C2O)c2nc[nH]c(=O)c12 (stereo not drawn)	-14.6% (active)	-14.8% (active)	-49.5% (active)	-4.15% (active)	4.19% (active)	-80.3% (active)	-22.8% (active)	-49.4% (active)
COC1OC(CO)C(OC)C(O)C1O (stereo not drawn)	112%	104%	109%	93.6%	98.9%	106%	107%	99.6%
S=c1nc2[nH]c3ccccc3c2n[nH]1	88.2%	102%	107%	95%	92.2%	96.4%	102%	130%
O=S(=O)(OCCOS(=O)(=O)c1ccccc1)c1ccccc1	105%	86.4%	107%	102%	88%	87.4%	72.8%	101%
c1ccc(Oc2c3ccccc3nc3ccccc23)cc1	56.2%	25.2%	-5.48% (active)	19.2%	14.2%	-25.7% (active)	20.9%	0.624% (active)
CC(C)(CC(=O)O)CC(=O)O	119%	98.6%	99.7%	103%	103%	103%	99.8%	100%
COC(=O)C1(CC(C)=O)NC(=S)NC(=O)C1C#N (stereo not drawn)	108%	108%	114%	102%	97.5%	106%	109%	106%
O=C(NCc1ccccc1)/C(=C/c1ccccc1)NC(=O)c1ccccc1	110%	98.6%	113%	102%	96.6%	107%	102%	101%
COc1ccc(Nc2cc(Cl)ccc2C(=O)O)cn1	110%	122%	122%	103%	98.4%	102%	110%	99.2%
NC(=O)c1cc2c3ccccc3ccn2c1-c1ccccc1	88.7%	25.5%	-13.5% (active)	33.7%	10.3%	-32.6% (active)	-6.31% (active)	4.03% (active)
Clc1ccc(C(SCc2ccccc2)SCc2ccccc2)cc1	79%	103%	97.9%	89.4%	93.8%	76.3%	120%	85.1%
COc1ccc2c(c1)Nc1ccccc1S2	95.7%	89.1%	112%	106%	98.6%	105%	108%	110%
Nc1cc(N)ncn1	112%	101%	102%	104%	99.7%	99.1%	99.6%	101%
CCN(CC)CCOC(=O)Nc1c(C(C)C)cccc1C(C)C	103%	117%	102%	118%	101%	101%	114%	105%
CC(=O)NNC(=S)/N=C\C(C(=O)c1ccccc1)=C(/O)c1ccccc1	87.8%	92.7%	109%	110%	93.6%	96.5%	102%	99.4%
C=CC1=NC(C)(C)CC(C)O1 (stereo not drawn)	92.2%	109%	94.7%	104%	93.4%	107%	110%	109%
S=c1nc(-c2ccccn2)c(-c2ccccn2)n[nH]1	93.9%	101%	110%	106%	96.9%	100%	99.5%	97.4%

Source: PubChem BioAssay (NCI)
